# Measurements: the supplement of paper PMC10732440
# ± gives the standard deviation of the averaged measurements.
# Test system: Caenorhabditis elegans N2 infected with Nematocida parisii ERTm1
# Assay: progeny production relative to DMSO uninfected control; higher = more progeny despite microsporidia infection (inhibition of infection with low host toxicity)
# Conditions: infection time 6 days; 40 µM
# Description: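 Bleach-synchronised C. elegans N2 L1 larvae (100 per well) were grown in 96-well plates in K-medium with 5x E. coli OP50 and 15,000 N. parisii spores/uL, plus Pandemic Response Box compound at 100 uM or 40 uM (1% DMSO), for 6 days at 21 C with shaking. Worms were stained with Rose Bengal, scanned on a flatbed scanner and counted with WorMachine. Progeny production is given as % of the DMSO uninfected control (triplicate wells), so higher values mean the compound restores progeny despite infection.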
row,SMILES,progeny production
1,c1ccc(-c2nnc3c4ccccc4c(N4CCNCC4)nn23)cc1,2.73 ± 0.97%
2,Cc1cc(C2CCCCC2)n(O)c(=O)c1,5.34 ± 2.3%
3,O=C(NC1CCCc2c1[nH]c1ccc(Cl)cc21)c1ccccn1 (stereo not given),2.24 ± 0.5%
4,COc1ccc(NC(=O)CC2Sc3ncnn3C2=O)cc1 (stereo not given),8.48 ± 3.4%
5,Cc1ccc(NC(=O)c2cc(Cl)ccc2O)cc1,8.65 ± 5.8%
6,Nc1nc(N)c2c(Sc3ccccc3)cccc2n1,3.69 ± 1.5%
7,CCc1nc2ccccn2c1C(=O)NCc1ccccc1,6.11 ± 1.7%
8,Cc1c(N)cccc1Cn1ccc(OCCc2cccs2)cc1=O,7.99 ± 2.1%
9,Nc1nc(=O)[nH]cc1F,5.01 ± 1.2%
10,CN(C)CC(=O)Nc1ccc2[nH]c(=O)c3ccccc3c2c1,3.86 ± 0.4%
11,Nc1nc2c(Cc3cccnc3)c[nH]c2c(=O)[nH]1,5.79 ± 0.11%
12,CCCCSc1nc(N)c2[nH]c(=O)c(=O)n(Cc3ccccc3)c2n1,4.52 ± 1.9%
13,NC(=O)c1c(N)sc2c1CCCCC2,3.71 ± 1.1%
14,c1cc(CN2CCCNCCNCCCNCC2)ccc1CN1CCCNCCNCCCNCC1,2.33 ± 1%
15,CCc1oc2ccccc2c1C(=O)c1ccc(O)cc1,11.4 ± 2.5%
16,Nc1cc(-c2nc3ccccc3[nH]2)n[nH]c1=O,6.4 ± 6.5%
17,Cc1cc(C)n(O)c(=O)c1,1.95 ± 0.44%
18,CN(C)CCCNC(=O)c1ccc(-c2cc(O)c3ncccc3c2)cc1,5.74 ± 3.9%
19,C[C@@H](O)[C@H](N)C(=O)NS(=O)(=O)c1cccc(-c2ccc3[nH]ncc3c2)c1,3.15 ± 1.8%
20,N=c1n(CCN2CCCCC2)c2ccccc2n1CC(O)COc1ccc(Cl)cc1Cl (stereo not given),5.53 ± 1.7%

# Same assay, conditions: infection time 6 days; 100 µM
row,SMILES,progeny production
1,c1ccc(-c2nnc3c4ccccc4c(N4CCNCC4)nn23)cc1,15.6 ± 12%
2,Cc1cc(C2CCCCC2)n(O)c(=O)c1,33 ± 36%
3,O=C(NC1CCCc2c1[nH]c1ccc(Cl)cc21)c1ccccn1 (stereo not given),7.35 ± 5.1%
4,COc1ccc(NC(=O)CC2Sc3ncnn3C2=O)cc1 (stereo not given),14.8 ± 8.1%
5,Cc1ccc(NC(=O)c2cc(Cl)ccc2O)cc1,8.35 ± 5.3%
6,Nc1nc(N)c2c(Sc3ccccc3)cccc2n1,16.4 ± 12%
7,CCc1nc2ccccn2c1C(=O)NCc1ccccc1,12.8 ± 11%
8,Cc1c(N)cccc1Cn1ccc(OCCc2cccs2)cc1=O,15.6 ± 15%
9,Nc1nc(=O)[nH]cc1F,23.7 ± 7.4%
10,CN(C)CC(=O)Nc1ccc2[nH]c(=O)c3ccccc3c2c1,14.1 ± 5%
11,Nc1nc2c(Cc3cccnc3)c[nH]c2c(=O)[nH]1,16.4 ± 9.7%
12,CCCCSc1nc(N)c2[nH]c(=O)c(=O)n(Cc3ccccc3)c2n1,20.2 ± 11%
13,NC(=O)c1c(N)sc2c1CCCCC2,8.33 ± 4.8%
14,c1cc(CN2CCCNCCNCCCNCC2)ccc1CN1CCCNCCNCCCNCC1,9.51 ± 8.6%
15,CCc1oc2ccccc2c1C(=O)c1ccc(O)cc1,16.8 ± 0.54%
16,Nc1cc(-c2nc3ccccc3[nH]2)n[nH]c1=O,10.7 ± 4.7%
17,Cc1cc(C)n(O)c(=O)c1,14.8 ± 8.8%
18,CN(C)CCCNC(=O)c1ccc(-c2cc(O)c3ncccc3c2)cc1,10.5 ± 6.4%
19,C[C@@H](O)[C@H](N)C(=O)NS(=O)(=O)c1cccc(-c2ccc3[nH]ncc3c2)c1,20.2 ± 20%
20,N=c1n(CCN2CCCCC2)c2ccccc2n1CC(O)COc1ccc(Cl)cc1Cl (stereo not given),9.49 ± 8.7%
